# Data taken from PubChem BioAssay (Tox21).
# Unmarked numbers belong to inactive results. Inconclusive results are not listed. Where a call stands in place of a potency, no number is given. Active and inactive are the calls of the source. Unless noted, the call rests on the fitted dose curve.
# Assays:
# [1] = Nuclear factor erythroid 2-related factor 2/antioxidant responsive element (Nrf2/ARE) small molecule agonists: qHTS cell viability counter screen in human keratinocytes (AID 1919968; active means well fitted curve in the direction sought with a large enough effect in the repeat runs; an effect the other way counts as inactive or inconclusive; further: nearly all actives have a fitted effect of over 55% in size)
# Method in brief: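 KeratinoSens HaCaT cells, 1,500/well, preincubated 5 h, then exposed to compounds in DMSO for 23 h at 37 C/5% CO2. Viability read as CellTiter-Fluor fluorescence after 1 h, in the same wells as the ARE-luciferase read.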
# [2] = Nuclear factor erythroid 2-related factor 2/antioxidant responsive element (Nrf2/ARE) small molecule agonists: luciferase reporter gene qHTS assay in human keratinocytes (AID 1919969); further: nearly all actives have a fitted effect of over 35% in size; further: potency means the concentration at half of the fitted maximal effect
# [3] = target: Gonadotropin-releasing hormone receptor (Homo sapiens) (UniProt P30968); experiment: Human gonadotropin-releasing hormone receptor (GnRHR) small molecule agonists, calcium flux assay in GnRHR-HEK293 cells (AID 1920063); further: nearly all actives have a fitted effect of over 35% in size
# Method in brief: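 HEK293 cells stably expressing human GnRHR were dye-loaded for 1 h at 37 C. Compound was added in agonist mode and fluorescence (Ex/Em 480/540) recorded kinetically for 3 min. Fifteen concentrations, triplicates.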
# [4] = target: KiSS-1 receptor (Homo sapiens) (UniProt Q969F8); experiment: Human kisspeptin (KISS1R) small molecule agonists, calcium flux assay in KISS1R-HEK293 cells (AID 1920064; active means well fitted curve in the direction sought with a large enough effect in the repeat runs; an effect the other way counts as inactive or inconclusive)
# Method in brief: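 HEK293 cells stably expressing human KISS1R were loaded with calcium dye for 1 h at 37 C, then given compound; fluorescence (Ex/Em 480/540) was read kinetically for 3 min. Fifteen concentrations, triplicate.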
# [5] = G protein-coupled receptor (GPCR) small molecule agonists, calcium flux assay: HEK293 wild type cell line counter screen (AID 1920065)
# Method in brief: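 Wild-type HEK293 cells plated 18 h, loaded with calcium dye 1 h at 37 C, then compounds added in agonist mode (ATP as positive control). Kinetic fluorescence Ex/Em 480/540 recorded 3 min at 1 sec intervals; 15 concentrations, triplicate.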
# [6] = p53 small molecule agonists, cell-based qHTS assay with human liver microsomes: qHTS cell viability counter screen (AID 1963579); further: nearly all actives have a fitted effect of over 45% in size
# Method in brief: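 Metabolically activated exposure: compounds, human liver microsomes and NADPH (0.5 mg/mL final apiece) were added to p53RE-bla cells seeded 5 h earlier, left 16 h at 37 C, and then assessed for viability by CellTiter-Glo luminescence.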
# [7] = p53 small molecule agonists, cell-based qHTS assay with rat liver microsomes: qHTS cell viability counter screen (AID 1963580); further: nearly all actives have a fitted effect of over 45% in size
# Method in brief: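 Viability is assessed in parallel with the p53 reporter read: HCT-116 p53RE-bla cells receive compounds plus rat microsomes and NADPH (0.5 mg/mL final apiece), incubate 16 h at 37 C, and then CellTiter-Glo luminescence is recorded.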
# [8] = p53 small molecule agonists, cell-based qHTS assay: qHTS cell viability counter screen (AID 1963581); further: nearly all actives have a fitted effect of over 45% in size
# Method in brief: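 p53RE-bla HCT-116 cells, compounds added 5 h after plating and incubated 16 h at 37 C. Cytotoxicity measured in the same wells as intracellular ATP by CellTiter-Glo luminescence after 30 min at room temperature.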
# [9] = target: 5-hydroxytryptamine receptor 2A (Homo sapiens) (UniProt P28223); experiment: 5-hydroxytryptamine receptor 2A (HTR2A) small molecule antagonists, cell-based qHTS assay (AID 1963586); further: nearly all actives have a fitted effect of over 45% in size
# Method in brief: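 Antagonist-mode intracellular calcium assay: DOI (4 nM) added after 5 min compound pre-incubation at room temperature to dye-loaded HTR2A-CHO cells. Fluorescence followed for 3 min, sampled every second.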
# [10] = target: 5-hydroxytryptamine receptor 2A (Homo sapiens) (UniProt P28223); experiment: 5-hydroxytryptamine receptor 2A (HTR2A) small molecule agonists, cell-based qHTS assay (AID 1963587); further: nearly all actives have a fitted effect of over 30% in size
# Method in brief: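 CHO cells stably expressing human HTR2A, plated 18 h, loaded with calcium dye 1 h at 37 C. Agonist mode: compounds added and intracellular calcium fluorescence recorded kinetically for 2 min at 1 sec intervals.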
# [11] = target: Muscarinic acetylcholine receptor M1 (Homo sapiens) (UniProt P11229); experiment: Cholinergic receptor muscarinic 1 (CHRM1) small molecule antagonists, cell-based qHTS assay (AID 1963588); further: nearly all actives have a fitted effect of over 40% in size
# Method in brief: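 CHRM1-CHO calcium-flux assay, antagonist mode. Cells were seeded 18 h, dye-loaded 1 h at 37 C and given compound for 5 min at RT, then acetylcholine was added at 50nM. FDSS fluorescence was read 3 min; 15 concentrations, three runs.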
# [12] = target: Muscarinic acetylcholine receptor M1 (Homo sapiens) (UniProt P11229); experiment: Cholinergic receptor muscarinic 1 (CHRM1) small molecule agonists, cell-based qHTS assay (AID 1963589); further: nearly all actives have a fitted effect of over 35% in size
# Method in brief: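 CHO cells stably expressing human CHRM1 were loaded with calcium dye for 1 h at 37 C, then compound was added in agonist mode. Intracellular calcium fluorescence was followed kinetically at 1 s intervals. Fifteen concentrations were tested in three independent runs.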
# [13] = cAMP Responsive Elements (CRE) small molecule agonists, cell-based qHTS assay (AID 1963590)
# Method in brief: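 CRE-bla HEK 293T cells, 2,000/well in DMEM with 10% dialyzed FBS and 25 mM HEPES, pre-incubated 18 h at 37 C, then exposed to compound 3 h at 37 C. Beta-lactamase reporter read with LiveBLAzer B/G FRET substrate after 2 h at room temperature.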
# [14] = target: Beta-2 adrenergic receptor (Homo sapiens) (UniProt P07550); experiment: Adrenergic beta2 receptor (ADRB2) small molecule antagonists, cell-based qHTS assay (AID 1963592); further: series mostly up to about 92 µM; nearly all actives have a fitted effect of over 50% in size
# Method in brief: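 Cells (CHO, stable ADRB2 overexpression) incubated 18-20hr at 37C; compounds added from DMSO; agonist mix (1nM isoproterenol, 100uM IBMX, 25uM Ro-20-1724) added; 0.5hr RT; d2-cAMP and anti-cAMP-cryptate added; 1hr RT; 665/615 nm read.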
# [15] = target: D(2) dopamine receptor (Homo sapiens) (UniProt P14416); experiment: Dopamine D2 receptor (DRD2) small molecule agonists, cell-based qHTS assay (AID 1963594); further: nearly all actives have a fitted effect of over 35% in size
# Method in brief: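 HEK293 cells stably expressing human DRD2, pre-treated with PDE inhibitor Ro20-1724 (0.1 mM final) and compound 10 min at room temperature, then stimulated with NKH477 (200nM […]) for 30 min. cAMP read by HTRF (665/620 nm).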
# [16] = target: D(2) dopamine receptor (Homo sapiens) (UniProt P14416); experiment: Dopamine D2 receptor (DRD2) small molecule antagonists, cell-based qHTS assay (AID 1963595; active means well fitted inhibition curve with a large enough effect in the signal ratio in the repeat runs, with a control signal flat; the % refers to the signal ratio)
# Method in brief: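 Antagonist mode in DRD2-HEK293 cells: after compound addition with 0.1 mM Ro20-1724, cells received quinpirole (12 nM) and NKH477 (200 nM) for 30 min at room temperature; HTRF cAMP read after 1 h detection.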
# [17] = target: Beta-2 adrenergic receptor (Homo sapiens) (UniProt P07550); experiment: Adrenergic beta2 receptor (ADRB2) small molecule agonists, cell-based qHTS assay (AID 1963593);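 further: CHO cells stably overexpressing human ADRB2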
# Method in brief: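 CHO cells stably over-expressing ADRB2 were plated overnight at 37C, then dosed with compounds plus a stimulation mix containing 100uM IBMX and 25uM Ro-20-1724 for 0.5hr at room temperature. cAMP was measured by HTRF competition, 1hr.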
# [18] = cAMP Responsive Elements (CRE) small molecule antagonists, cell-based qHTS assay (AID 1963591; active means well fitted inhibition curve with a large enough effect in the signal ratio in the repeat runs, not every such curve was filed as active; the % refers to the signal ratio)
# Method in brief: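 CRE-bla HEK293T cells plated 18 h, then given compound plus NKH477 at 0.25 uM final for 3 h at 37C. Beta-lactamase reporter read with LiveBLAzer B/G FRET substrate after 2 h at room temperature.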
# Chain of 5-hydroxytryptamine receptor 2A (Homo sapiens) (P28223 whole entry, looked up): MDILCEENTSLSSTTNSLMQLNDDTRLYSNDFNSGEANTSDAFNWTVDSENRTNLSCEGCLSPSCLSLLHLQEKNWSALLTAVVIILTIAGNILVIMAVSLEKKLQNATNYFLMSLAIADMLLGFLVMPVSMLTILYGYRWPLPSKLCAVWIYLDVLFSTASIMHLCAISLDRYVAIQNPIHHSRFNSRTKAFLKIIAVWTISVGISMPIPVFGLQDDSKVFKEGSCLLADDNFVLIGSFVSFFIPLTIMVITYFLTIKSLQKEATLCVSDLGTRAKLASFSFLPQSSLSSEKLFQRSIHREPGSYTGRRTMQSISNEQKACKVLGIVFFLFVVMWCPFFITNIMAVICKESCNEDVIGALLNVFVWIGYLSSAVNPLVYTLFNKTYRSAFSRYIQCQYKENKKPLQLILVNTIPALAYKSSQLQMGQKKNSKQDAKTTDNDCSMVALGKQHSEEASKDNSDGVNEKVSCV
# Chain of Beta-2 adrenergic receptor (Homo sapiens) (P07550 whole entry, looked up): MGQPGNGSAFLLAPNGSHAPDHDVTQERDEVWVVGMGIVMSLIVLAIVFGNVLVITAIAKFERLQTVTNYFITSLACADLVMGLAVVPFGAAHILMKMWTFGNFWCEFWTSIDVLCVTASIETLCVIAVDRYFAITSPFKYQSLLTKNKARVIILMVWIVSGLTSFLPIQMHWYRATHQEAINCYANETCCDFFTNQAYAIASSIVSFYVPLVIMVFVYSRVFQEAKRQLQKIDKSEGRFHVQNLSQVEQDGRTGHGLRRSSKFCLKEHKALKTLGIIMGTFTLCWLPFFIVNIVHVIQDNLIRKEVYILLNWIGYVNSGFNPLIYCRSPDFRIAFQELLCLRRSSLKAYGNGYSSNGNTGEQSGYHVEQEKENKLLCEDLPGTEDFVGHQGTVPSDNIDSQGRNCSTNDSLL
# Chain of Gonadotropin-releasing hormone receptor (Homo sapiens) (P30968 whole entry, looked up): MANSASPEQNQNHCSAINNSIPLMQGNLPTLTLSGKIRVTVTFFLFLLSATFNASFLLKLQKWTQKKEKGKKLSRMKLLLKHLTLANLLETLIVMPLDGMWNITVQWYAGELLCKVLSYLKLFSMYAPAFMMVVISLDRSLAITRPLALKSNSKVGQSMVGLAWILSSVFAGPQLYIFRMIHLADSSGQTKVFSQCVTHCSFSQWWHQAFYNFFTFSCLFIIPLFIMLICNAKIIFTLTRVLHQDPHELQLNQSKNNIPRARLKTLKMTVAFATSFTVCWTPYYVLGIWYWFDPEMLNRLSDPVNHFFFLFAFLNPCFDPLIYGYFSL
# Chain of D(2) dopamine receptor (Homo sapiens) (P14416 whole entry, looked up): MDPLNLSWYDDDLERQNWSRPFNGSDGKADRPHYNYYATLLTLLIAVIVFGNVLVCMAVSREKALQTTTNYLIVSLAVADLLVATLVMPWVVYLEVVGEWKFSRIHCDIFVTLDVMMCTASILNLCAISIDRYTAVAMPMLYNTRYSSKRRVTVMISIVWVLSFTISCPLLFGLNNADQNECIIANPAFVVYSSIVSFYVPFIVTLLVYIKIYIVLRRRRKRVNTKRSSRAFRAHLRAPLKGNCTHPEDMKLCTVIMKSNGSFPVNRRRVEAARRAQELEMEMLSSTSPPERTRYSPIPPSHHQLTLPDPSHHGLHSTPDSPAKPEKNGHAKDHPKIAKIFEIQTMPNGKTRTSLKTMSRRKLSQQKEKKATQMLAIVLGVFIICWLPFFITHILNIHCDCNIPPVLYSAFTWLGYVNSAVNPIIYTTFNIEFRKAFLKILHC
# Chain of Muscarinic acetylcholine receptor M1 (Homo sapiens) (P11229 whole entry, looked up): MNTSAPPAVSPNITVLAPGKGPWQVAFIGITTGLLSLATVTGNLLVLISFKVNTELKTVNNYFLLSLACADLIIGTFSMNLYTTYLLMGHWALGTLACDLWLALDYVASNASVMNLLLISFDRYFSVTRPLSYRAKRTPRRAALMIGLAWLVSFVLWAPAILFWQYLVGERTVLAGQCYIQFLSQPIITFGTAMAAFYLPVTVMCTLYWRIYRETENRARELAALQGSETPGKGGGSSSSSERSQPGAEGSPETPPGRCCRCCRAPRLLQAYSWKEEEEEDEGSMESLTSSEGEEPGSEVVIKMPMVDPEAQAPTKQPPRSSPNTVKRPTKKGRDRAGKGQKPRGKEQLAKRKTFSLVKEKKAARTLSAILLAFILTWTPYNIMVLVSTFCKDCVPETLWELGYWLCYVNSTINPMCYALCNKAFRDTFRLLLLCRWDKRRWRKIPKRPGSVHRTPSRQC
# Chain of KiSS-1 receptor (Homo sapiens) (Q969F8 whole entry, looked up): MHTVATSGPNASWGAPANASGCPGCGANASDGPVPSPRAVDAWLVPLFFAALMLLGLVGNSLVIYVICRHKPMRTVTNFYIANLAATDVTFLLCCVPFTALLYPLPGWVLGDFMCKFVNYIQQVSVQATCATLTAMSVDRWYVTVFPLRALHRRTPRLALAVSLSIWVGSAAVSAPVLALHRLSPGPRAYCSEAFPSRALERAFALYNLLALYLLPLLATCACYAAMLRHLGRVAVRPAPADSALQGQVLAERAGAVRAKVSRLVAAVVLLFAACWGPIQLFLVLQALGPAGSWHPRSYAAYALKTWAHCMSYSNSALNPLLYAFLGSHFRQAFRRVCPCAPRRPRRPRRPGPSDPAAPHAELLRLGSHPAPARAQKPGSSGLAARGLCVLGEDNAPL
Compound,Potency [1],Potency [2],Potency [3],Potency [4],Potency [5],Potency [6],Potency [7],Potency [8],Potency [9],Potency [10],Potency [11],Potency [12],Potency [13],Potency [14],Potency [15],Potency [16],Potency [17],Potency [18]
CC(C)=CCCC(C)CC(=O)O (stereo not drawn),inactive,inactive,inactive,inactive,inactive,inactive,inactive,inactive,inactive,inactive,inactive,inactive,inactive,inactive,inactive,inactive,,
CC(C)(C)OC(=O)c1ccc(O)cc1,inactive,61.1 µM (active),inactive,inactive,inactive,inactive,inactive,inactive,inactive,inactive,inactive,inactive,inactive,inactive,inactive,inactive,inactive,
Cc1ncc([N+](=O)[O-])n1CC(O)CCl (stereo not drawn),inactive,inactive,inactive,inactive,inactive,inactive,inactive,inactive,inactive,inactive,inactive,inactive,inactive,inactive,inactive,inactive,,inactive
C=CCCCCCCCCOC(C)=O,inactive,inactive,inactive,inactive,inactive,inactive,inactive,inactive,inactive,inactive,inactive,inactive,inactive,inactive,inactive,inactive,,
CC(O)CC(C)O (stereo not drawn),inactive,inactive,inactive,inactive,inactive,inactive,inactive,inactive,inactive,inactive,inactive,inactive,inactive,,,inactive,inactive,inactive
NC(=O)c1cc[n+](CC2=C(C(=O)[O-])N3C(=O)[C@@H](NC(=O)Cc4cccs4)[C@H]3SC2)cc1,inactive,inactive,inactive,inactive,inactive,inactive,inactive,inactive,inactive,inactive,inactive,inactive,inactive,inactive,,inactive,,inactive
CCC(C)COC(C)=O (stereo not drawn),inactive,inactive,inactive,inactive,inactive,inactive,inactive,inactive,inactive,inactive,inactive,inactive,inactive,inactive,,inactive,,
